Screening data from PubChem.
Eya2 inh – Eya2 (human) phosphatase inhibition; O00167; recombinant Eya2, OMFP fluorescence dephosphorylation (OMFP is methylfluorescein phosphate); Potency, µM (highest dose often 76.9 µM), actives largely listed as inhibitors; 330,000 tested, 0.006% active; AID 488837
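Eya2 (0.2 uM) preincubated 10 min at ambient with compound, then OMFP substrate added at 50 uM; 10 min reaction in 50 mM HEPES pH 7.5, 50 mM NaCl, 5 uM MgCl2, 0.05% BSA, 1 mM DTT. Fluorescence read at Ex 485/Em 525 nm.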
USP2a inh – inhibitors of human ubiquitin-specific protease USP2a; Potency, µM (series often up to 38.3 µM), usual class: inhibitors; O75604; USP2 core, Ub-CHOP2 coupled fluorogenic reporter, 485/531; 330,000 tested, 0.01% active
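Deubiquitinase activity read as fluorescence (485/531 nm) after Ub-CHOP2 cleavage activates the enterokinase reporter on its substrate; USP2 core 10nM, Ub-CHOP2 and substrate 25nM each, 30min compound preincubation then 60min RT; data normalized to NEM, curves fitted.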
D1 antagonist – human D1 dopamine receptor antagonism. P21728. HEK293 TREx D1 cells, calcium flux, dopamine EC80; stronger effect = lower value. activity change, negative = inhibition, % at 10 µM. 360,000 tested, 3.2% active; in the data active means activity change below about -30%
Target sequence (P21728 whole entry, looked up): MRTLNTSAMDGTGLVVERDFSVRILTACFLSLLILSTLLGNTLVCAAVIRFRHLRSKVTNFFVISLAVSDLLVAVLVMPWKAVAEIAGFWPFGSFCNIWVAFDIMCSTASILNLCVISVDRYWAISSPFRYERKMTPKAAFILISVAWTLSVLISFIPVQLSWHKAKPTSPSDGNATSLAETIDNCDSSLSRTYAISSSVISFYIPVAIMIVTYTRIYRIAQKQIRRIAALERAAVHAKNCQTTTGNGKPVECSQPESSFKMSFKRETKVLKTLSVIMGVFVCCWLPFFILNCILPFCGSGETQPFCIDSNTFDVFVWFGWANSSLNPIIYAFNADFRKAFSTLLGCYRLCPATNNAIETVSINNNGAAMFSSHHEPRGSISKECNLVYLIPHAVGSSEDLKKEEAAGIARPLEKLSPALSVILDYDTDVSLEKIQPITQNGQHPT
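Antagonism measured as reduced calcium response to an EC80 dopamine addition following 180 s compound pre-read; cells were inducible HEK293 Trex D1 plated overnight at 30 C, read kinetically at 1 cycle/sec.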
D1 ag – activates the human D1 dopamine receptor | P21728 | HEK293 T-REx D1 cells, calcium flux, agonist mode | activation, % at 2 µM | 360,000 tested, 1% active | AID 504660; in the data active means activation above about 30%
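Agonism was scored from calcium flux recorded over 180 s (1 read/s) after pintool compound addition, following a 10-cycle baseline. Cells were inducible force-coupled HEK293 TREx D1, plated overnight at 30 C and loaded with no-wash calcium dye.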
GALK inh – blocks human galactokinase activity | P51570 | Purified GALK, Kinase-Glo residual ATP luminescence | Potency, µM (top dose mostly 57.5 µM), actives largely listed as inhibitors | 270,000 tested, 0.007% active | AID 1868
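ATP-depletion format; final 35 uM ATP, 100 uM D-galactose, 5 nM enzyme; pH 8.0 HEPES/Mg2+ buffer; 60 min RT; luminescence read 10 min after detection reagent.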
D1 PAM – potentiators of human D1 dopamine receptor. P21728. HEK293 TREx D1 cells, calcium flux, dopamine EC20 potentiation. potentiation, % at 10 µM. 360,000 tested, 0.036% active. AID 504651; in the data active means potentiation above about 30%
Large screens that a line does not name were inactive; ! = not active in a repeat. In the library only some 3.9% were active in any assay of this set; here they are far more common. Unless noted, the call rests on the fitted dose curve; in most records, active means well fitted inhibition curve with a large enough effect; inconclusive means small, poorly fitted or top-dose-only effect, or effect the other way; inactive means flat fitted curve, though single readings scatter.

COc1ccc(-c2noc(CCC(=O)NC3CCCC3)n2)cc1	none
CCN(CCCNC(=O)c1cc2c(=O)n(C)c3ccccc3c2s1)c1ccccc1	none (no result: Eya2 inh, USP2a inh, GALK inh)
O=C(CSc1ncccn1)n1c2c(c3ccccc31)CCCC2	D1 antagonist -43
COc1ccc(CN(C)CC2CCCN(CCc3ccc(F)cc3)C2)cc1OC (configuration not stated)	none
CC1CCN(CCNC(=O)CN(C)S(=O)(=O)c2cccc3nsnc23)CC1	D1 antagonist -31
COC(=O)C1=C(C)N(Cc2ccccc2)C(=NCc2cccc(Cl)c2)N[C@H]1c1cccc(F)c1	D1 ag 31.7 (no result: GALK inh)
Cc1cccc(C(=O)NCC(=O)N2CCN(S(=O)(=O)/C=C/c3ccccc3)CC2)c1	D1 antagonist -42.8 (no result: GALK inh)
COCCCNC(=O)c1cc(=O)n(Cc2ccc(Cl)cc2)c2ccccc12	D1 antagonist -31
CCOC(=O)C1CCCN(C(=O)c2ccc3c(c2)N(Cc2ccccc2F)C(=O)c2ccccc2S3=O)C1 (configuration not stated)	D1 antagonist -36 (no result: Eya2 inh, USP2a inh, GALK inh)
Nc1ccc(/C=C/C(=O)c2cccs2)cc1	D1 ag 82
CCN(CC)CCNC(=O)Cn1ncc2c3ccccc3n(Cc3ccc(Cl)cc3)c2c1=O	none (no result: Eya2 inh, USP2a inh, GALK inh)
O=C(NCCc1csc(-c2cccnc2)n1)c1cccc2ccccc12	none
Cc1cccc(NC(=O)c2sc3nc4c(c(-c5cccs5)c3c2N)CN(C)CC4)c1	D1 antagonist -40
Cn1nc(C(=O)NNC(=O)COc2ccccc2)c2ccccc2c1=O	D1 antagonist -35
CC(NC(=O)C1CCN(S(=O)(=O)c2ccc(F)cc2)CC1)c1ccccc1 (configuration not stated)	none (no result: Eya2 inh, USP2a inh, GALK inh)
COc1ccc(-c2nc(CS(=O)(=O)CC(=O)NC3CCC(C)CC3)c(C)o2)cc1 (configuration not stated)	D1 antagonist -33.2, D1 ag 30.8
COc1ccc(OCC(=O)Nc2cc(-c3ccccc3F)nn2-c2ccccc2)cc1	none (no result: Eya2 inh, USP2a inh, GALK inh)
COc1ccc(CNC(=O)Cc2csc3nc(-c4ccc(F)cc4)cn23)cc1	none (no result: Eya2 inh, USP2a inh, GALK inh)
CC1Cc2ccccc2N1S(=O)(=O)c1cccc(C(=O)NCc2ccncc2)c1 (configuration not stated)	D1 antagonist -54 (no result: GALK inh, D1 PAM)
Cc1c(-c2cccc(NC(=O)Nc3ccc(Cl)cc3)c2)nc2ncccn12	none (no result: Eya2 inh, USP2a inh, GALK inh)
O=C1Nc2ccccc2C12Nc1ccccc1-c1nc3ccccc3n12 (configuration not stated)	D1 ag 37.1
CN1C(=O)c2ccccc2Sc2ccc(NC(=O)Nc3ccccc3F)cc21	none (no result: Eya2 inh, USP2a inh, GALK inh)
CSC(=NCc1ccco1)NC#N	D1 antagonist -34
O=C(CS(=O)c1ccc(F)cc1)Nc1ccccc1Cl (configuration not stated)	none
CCCC(=O)Nc1cccc(-c2nc3cc(C)c(C)cc3o2)c1C	none (no result: Eya2 inh, USP2a inh, GALK inh)
C/C=C\C=C/C(=O)Nc1cccc(C2=NOC3(C2)C[C@@H](C(N)=O)N(C(=O)c2ccc(Cl)cc2)C3)c1 (some centres not stated)	D1 antagonist -30
COc1ccc(CN2CCN(C(=O)c3cccs3)CC2)c(OC)c1OC	D1 antagonist -34
C#CCN1C(=O)S/C(=C/C=C/c2ccc(N(C)C)cc2)C1=O	D1 ag 98.2
O=S(=O)(NCC1CCCO1)c1cccc(C(F)(F)F)c1 (configuration not stated)	D1 antagonist -45.6
CC(=O)c1cc(C#N)c(NCc2ccccc2)nc1C	none
COc1cccc(NC(=O)COc2ccc(Br)c(C)c2)c1	D1 antagonist -37
COc1ccc(NC(=O)Cn2c(=O)n(-c3ccc(C)cc3)c(=O)c3c2c2cc(C)ccc2n3C)cc1	none (no result: Eya2 inh, USP2a inh, GALK inh)
CCn1ccc2cc(S(=O)(=O)N3CCCN(C(=O)Nc4ccc(C)cc4Cl)CC3)ccc21	none (no result: Eya2 inh, USP2a inh, GALK inh)
O=C1NC(=O)[C@@H]2C3c4ccccc4C=CN3[C@H](C(=O)c3cccs3)[C@H]12 (some centres not stated)	D1 antagonist -70
CCN(CCCNC(=O)c1nn(-c2ccc(OC)cc2)c(=O)c2c1c1ccccc1n2C)c1cccc(C)c1	none (no result: Eya2 inh, USP2a inh, GALK inh)
Cc1ccc(C)c(Nc2cc(C(=O)NCCCN(C)C3CCCCC3)c3ccccc3n2)c1	D1 antagonist -34.0, D1 ag 53.5 (no result: Eya2 inh, USP2a inh, GALK inh)
CCCNS(=O)(=O)c1ccc2nc(NC(=O)c3ccc(F)cc3)sc2c1	none (no result: Eya2 inh, USP2a inh, GALK inh)
CCc1ccccc1NC(=O)Nc1cccs1	none
CCCS(=O)(=O)c1nc(S(=O)(=O)c2ccc(C)cc2)c(N(C)Cc2ccccc2)s1	D1 ag 35 (no result: Eya2 inh, USP2a inh, GALK inh)
O=C(CN(Cc1ccco1)C(=O)CNS(=O)(=O)c1ccc(Cl)cc1)NCc1ccco1	D1 antagonist -52
COc1ccc2c(c1)CCc1c(C(=O)Nc3c(C)nn(Cc4ccc(Cl)c(Cl)c4)c3C)noc1-2	none (no result: Eya2 inh, USP2a inh, GALK inh)
Cc1nc(C)c(-c2ccc(SCC(=O)Nc3ccccc3F)nn2)s1	none (no result: Eya2 inh, USP2a inh, GALK inh)
CCOc1ccc(N2CC(C(=O)NCC(=O)Nc3ccc(F)c(F)c3F)CC2=O)cc1 (configuration not stated)	D1 antagonist -32 (no result: GALK inh)
COc1cc(/C=C/C(O)=C/C(=O)/C=C/c2ccc(O)cc2)ccc1O	D1 ag 350.5 (no result: GALK inh)
COCCn1nnnc1C(c1cccc(C(F)(F)F)c1)N1CCN(Cc2ccccc2)CC1 (configuration not stated)	none
O=[N+]([O-])c1cc(S(=O)(=O)N2CCCC2)ccc1OCCOc1ccccc1	D1 ag 35 (no result: GALK inh, D1 PAM)
Cc1ccc(S(=O)(=O)NCCNC(=O)C2CCCNC2=O)cc1 (configuration not stated)	D1 antagonist -46
COc1ccc(C)cc1NC(=O)CSc1ccc(-c2sc(C)nc2C)nn1	D1 antagonist -50
CCC(=O)Nc1ccc2nc(SCCOc3ccc(C)cc3)sc2c1	none (no result: Eya2 inh, USP2a inh, GALK inh)
CCOC(=O)NC(NC(=S)Nc1ccc(OC)cc1)C(Cl)(Cl)Cl (configuration not stated)	D1 antagonist -34 (no result: GALK inh)
COc1ccc(NC(=O)C(=O)NCC(c2cccnc2)N2CCc3ccccc3C2)cc1 (configuration not stated)	D1 antagonist -40 (no result: Eya2 inh, USP2a inh, GALK inh)
Cc1nc2ccn(Cc3cccnc3)c(=O)c2cc1C(=O)NCc1ccccc1	none (no result: Eya2 inh, USP2a inh, GALK inh)
CCOc1ccc(CCNC(=O)C2CCCN(S(=O)(=O)N(C)c3ccc(F)cc3)C2)cc1 (configuration not stated)	none (no result: Eya2 inh, USP2a inh, GALK inh)
Oc1c(C(c2ccccc2F)N2CCOCC2)sc2nc(-c3ccco3)nn12 (configuration not stated)	none (no result: Eya2 inh, USP2a inh, D1 antagonist, GALK inh)
Cc1cccc(S(=O)(=O)c2cn(Cc3ccc(F)cc3)c3cc(N4CCOCC4)c(F)cc3c2=O)c1	none (no result: Eya2 inh, USP2a inh, GALK inh)
